Data taken from the supplement of paper PMC10849652.
Of roughly 8,800 targets only a part is listed; those with a hit were picked by preference. About 0.5% of all pairs of compound and target were hits.

compound: CCn1cc(-c2ccnc3[nH]c(-c4cccc(CN(C)C)c4)cc23)c(-c2ccc(NC(=O)N(C)C)cc2)n1; experiment: log2 fold change, soluble protein after heating vs DMSO (PISA); higher = thermal stabilisation; K562 lysate, 10 uM; active = over 0.2 and 3.5 SD of the protein, either way, in both replicates (recomputed)
Procedure, shortened: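 The values are log-two fold changes in thermal stability compared with solvent controls and come from duplicates. They were obtained by TMTpro 16plex LC-MS/MS, with channel sums equalised, on the supernatant after 21,000xg for 90 min. That supernatant came from crude K562 extract at 1 mg/mL protein treated with 10 μM compound for 30 min, heated for 3 min across 48°C-58°C, pooled and brought to 0.5% NP-40 at 4°C.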

Sequence of UniProt Q8IWV2 (Q8IWV2 whole entry, looked up): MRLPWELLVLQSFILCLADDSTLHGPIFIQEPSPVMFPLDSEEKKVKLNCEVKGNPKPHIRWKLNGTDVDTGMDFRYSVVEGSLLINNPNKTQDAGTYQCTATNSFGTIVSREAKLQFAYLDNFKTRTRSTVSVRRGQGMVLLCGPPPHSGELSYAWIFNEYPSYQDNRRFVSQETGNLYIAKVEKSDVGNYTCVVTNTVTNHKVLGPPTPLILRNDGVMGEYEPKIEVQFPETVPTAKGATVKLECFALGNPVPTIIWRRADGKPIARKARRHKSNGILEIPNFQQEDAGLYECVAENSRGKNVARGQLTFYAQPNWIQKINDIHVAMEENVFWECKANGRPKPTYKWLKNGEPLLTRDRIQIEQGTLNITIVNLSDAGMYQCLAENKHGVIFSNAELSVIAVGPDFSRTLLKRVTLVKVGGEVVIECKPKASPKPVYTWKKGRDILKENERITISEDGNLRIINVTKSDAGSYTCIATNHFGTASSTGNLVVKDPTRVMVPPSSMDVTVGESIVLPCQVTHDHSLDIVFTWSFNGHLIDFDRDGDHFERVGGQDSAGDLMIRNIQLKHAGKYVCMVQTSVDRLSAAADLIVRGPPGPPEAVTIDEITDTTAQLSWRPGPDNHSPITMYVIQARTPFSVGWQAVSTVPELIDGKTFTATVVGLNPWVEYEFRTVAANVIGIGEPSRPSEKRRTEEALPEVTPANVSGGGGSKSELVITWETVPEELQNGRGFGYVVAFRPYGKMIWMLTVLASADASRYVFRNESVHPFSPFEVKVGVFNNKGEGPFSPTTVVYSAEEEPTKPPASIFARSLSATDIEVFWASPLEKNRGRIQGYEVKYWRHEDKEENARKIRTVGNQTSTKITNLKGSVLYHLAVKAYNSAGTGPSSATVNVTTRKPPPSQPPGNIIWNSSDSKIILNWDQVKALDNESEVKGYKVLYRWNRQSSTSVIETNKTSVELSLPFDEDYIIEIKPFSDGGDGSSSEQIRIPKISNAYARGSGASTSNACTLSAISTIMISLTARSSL
Sequence of UniProt Q9UP83 (Q9UP83 whole entry, looked up): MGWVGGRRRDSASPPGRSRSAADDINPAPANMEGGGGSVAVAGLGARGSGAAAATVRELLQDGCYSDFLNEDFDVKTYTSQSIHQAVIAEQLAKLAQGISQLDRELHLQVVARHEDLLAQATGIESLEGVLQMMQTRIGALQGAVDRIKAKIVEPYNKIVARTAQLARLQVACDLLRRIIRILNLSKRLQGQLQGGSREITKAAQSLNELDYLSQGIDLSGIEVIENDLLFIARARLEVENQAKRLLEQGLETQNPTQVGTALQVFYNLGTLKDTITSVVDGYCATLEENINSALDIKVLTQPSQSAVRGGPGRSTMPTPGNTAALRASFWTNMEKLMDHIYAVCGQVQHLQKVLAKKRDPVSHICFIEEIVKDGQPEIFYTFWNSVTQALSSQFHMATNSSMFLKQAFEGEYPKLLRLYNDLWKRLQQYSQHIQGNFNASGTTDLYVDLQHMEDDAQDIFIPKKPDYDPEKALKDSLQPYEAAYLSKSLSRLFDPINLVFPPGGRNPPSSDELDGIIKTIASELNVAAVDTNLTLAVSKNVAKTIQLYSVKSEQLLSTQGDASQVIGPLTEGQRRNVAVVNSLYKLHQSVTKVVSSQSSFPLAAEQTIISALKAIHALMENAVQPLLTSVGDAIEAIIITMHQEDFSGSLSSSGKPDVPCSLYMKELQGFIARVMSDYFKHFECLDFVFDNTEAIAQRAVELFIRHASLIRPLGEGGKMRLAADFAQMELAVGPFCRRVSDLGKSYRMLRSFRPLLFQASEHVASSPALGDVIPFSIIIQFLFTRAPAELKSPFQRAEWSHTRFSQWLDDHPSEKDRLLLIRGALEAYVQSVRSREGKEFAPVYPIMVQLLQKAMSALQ
Sequence of UniProt Q6P3W2 (Q6P3W2 whole entry, looked up): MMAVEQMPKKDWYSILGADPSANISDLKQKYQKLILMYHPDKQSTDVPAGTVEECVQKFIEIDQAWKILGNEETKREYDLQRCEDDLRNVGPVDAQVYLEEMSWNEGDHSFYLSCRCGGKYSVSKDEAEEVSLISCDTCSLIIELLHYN
Sequence of UniProt Q9BW66 (Q9BW66 whole entry, looked up): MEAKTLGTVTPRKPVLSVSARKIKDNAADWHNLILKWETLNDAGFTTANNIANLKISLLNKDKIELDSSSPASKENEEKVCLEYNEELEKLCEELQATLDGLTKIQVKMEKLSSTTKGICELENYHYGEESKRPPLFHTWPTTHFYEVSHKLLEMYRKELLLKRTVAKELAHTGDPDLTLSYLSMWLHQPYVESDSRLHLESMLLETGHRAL
Sequence of UniProt Q8NI60 (Q8NI60 whole entry, looked up): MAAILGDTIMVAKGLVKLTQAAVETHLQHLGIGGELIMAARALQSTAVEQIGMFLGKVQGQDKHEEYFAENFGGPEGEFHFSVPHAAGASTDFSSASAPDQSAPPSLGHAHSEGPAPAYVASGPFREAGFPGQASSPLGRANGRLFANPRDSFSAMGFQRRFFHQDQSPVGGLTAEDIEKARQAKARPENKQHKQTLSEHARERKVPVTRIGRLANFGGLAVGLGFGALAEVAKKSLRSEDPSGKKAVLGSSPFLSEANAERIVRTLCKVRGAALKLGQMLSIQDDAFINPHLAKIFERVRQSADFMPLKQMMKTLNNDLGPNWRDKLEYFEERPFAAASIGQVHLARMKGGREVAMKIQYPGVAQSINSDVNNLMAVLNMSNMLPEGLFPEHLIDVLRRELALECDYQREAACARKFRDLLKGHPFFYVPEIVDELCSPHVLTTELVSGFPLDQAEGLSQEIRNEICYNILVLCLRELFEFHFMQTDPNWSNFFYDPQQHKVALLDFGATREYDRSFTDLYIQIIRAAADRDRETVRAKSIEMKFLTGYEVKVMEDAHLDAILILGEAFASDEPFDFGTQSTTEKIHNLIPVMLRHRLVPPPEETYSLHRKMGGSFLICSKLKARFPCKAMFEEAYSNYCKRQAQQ
Sequence of UniProt O95628 (O95628 whole entry, looked up): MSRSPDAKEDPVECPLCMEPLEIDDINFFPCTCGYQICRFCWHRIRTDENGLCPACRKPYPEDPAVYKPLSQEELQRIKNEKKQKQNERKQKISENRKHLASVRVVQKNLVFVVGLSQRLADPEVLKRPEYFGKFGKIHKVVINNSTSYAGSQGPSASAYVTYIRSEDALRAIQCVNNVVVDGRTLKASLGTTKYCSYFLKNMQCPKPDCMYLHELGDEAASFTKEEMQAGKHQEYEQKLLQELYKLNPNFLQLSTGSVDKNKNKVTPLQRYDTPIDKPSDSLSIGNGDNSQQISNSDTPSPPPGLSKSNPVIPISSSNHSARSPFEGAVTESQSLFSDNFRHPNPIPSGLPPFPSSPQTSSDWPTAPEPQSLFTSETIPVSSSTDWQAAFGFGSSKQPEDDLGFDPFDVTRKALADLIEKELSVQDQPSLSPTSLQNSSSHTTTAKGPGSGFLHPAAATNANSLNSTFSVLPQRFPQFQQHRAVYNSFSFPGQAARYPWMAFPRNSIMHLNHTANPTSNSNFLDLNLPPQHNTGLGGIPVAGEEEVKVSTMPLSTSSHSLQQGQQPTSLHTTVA
Sequence of UniProt Q9Y6M4 (Q9Y6M4 whole entry, looked up): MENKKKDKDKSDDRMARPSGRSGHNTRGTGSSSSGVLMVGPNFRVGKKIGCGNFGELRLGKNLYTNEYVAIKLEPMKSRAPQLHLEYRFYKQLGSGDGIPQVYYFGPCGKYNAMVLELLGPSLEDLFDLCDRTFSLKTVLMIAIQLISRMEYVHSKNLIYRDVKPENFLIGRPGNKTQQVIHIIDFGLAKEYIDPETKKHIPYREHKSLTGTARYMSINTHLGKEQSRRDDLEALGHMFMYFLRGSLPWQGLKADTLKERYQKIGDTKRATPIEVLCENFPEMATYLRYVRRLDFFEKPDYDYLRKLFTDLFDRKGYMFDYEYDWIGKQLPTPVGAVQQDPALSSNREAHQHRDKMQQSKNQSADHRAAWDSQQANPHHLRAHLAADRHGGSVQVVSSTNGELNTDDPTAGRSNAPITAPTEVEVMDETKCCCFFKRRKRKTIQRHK
Sequence of UniProt Q13948 (Q13948 whole entry, looked up): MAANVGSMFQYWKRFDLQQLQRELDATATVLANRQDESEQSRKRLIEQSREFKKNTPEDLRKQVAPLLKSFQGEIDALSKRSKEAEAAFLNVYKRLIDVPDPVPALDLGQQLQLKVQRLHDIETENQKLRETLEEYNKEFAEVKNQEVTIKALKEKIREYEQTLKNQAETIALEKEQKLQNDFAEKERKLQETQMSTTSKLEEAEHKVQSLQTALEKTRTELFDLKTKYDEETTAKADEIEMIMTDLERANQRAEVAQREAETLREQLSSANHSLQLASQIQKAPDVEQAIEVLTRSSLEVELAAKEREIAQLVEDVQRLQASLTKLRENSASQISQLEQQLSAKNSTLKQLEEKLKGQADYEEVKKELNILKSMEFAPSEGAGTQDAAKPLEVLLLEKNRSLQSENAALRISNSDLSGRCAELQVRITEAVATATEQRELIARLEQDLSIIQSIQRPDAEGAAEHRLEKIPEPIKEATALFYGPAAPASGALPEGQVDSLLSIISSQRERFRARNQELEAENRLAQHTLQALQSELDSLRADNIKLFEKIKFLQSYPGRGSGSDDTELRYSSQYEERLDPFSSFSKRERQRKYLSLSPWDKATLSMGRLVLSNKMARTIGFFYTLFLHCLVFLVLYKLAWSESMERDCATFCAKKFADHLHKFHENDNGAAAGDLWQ
Sequence of UniProt P24311 (P24311 whole entry, looked up): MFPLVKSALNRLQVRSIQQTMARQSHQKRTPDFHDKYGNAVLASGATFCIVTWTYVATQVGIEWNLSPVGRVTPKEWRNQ
Sequence of UniProt P61024 (P61024 whole entry, looked up): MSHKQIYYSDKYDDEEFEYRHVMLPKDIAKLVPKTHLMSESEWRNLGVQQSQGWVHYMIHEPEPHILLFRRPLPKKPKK
Sequence of UniProt P00374 (P00374 whole entry, looked up): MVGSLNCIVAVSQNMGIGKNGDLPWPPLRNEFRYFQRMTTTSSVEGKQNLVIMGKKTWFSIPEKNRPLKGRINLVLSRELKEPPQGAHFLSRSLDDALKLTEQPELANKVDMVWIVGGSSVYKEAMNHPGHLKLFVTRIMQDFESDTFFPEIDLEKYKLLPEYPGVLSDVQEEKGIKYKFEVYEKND

Target	log2 fold change
DHFR (UniProt P00374)	0.072 (inactive)
COG4 (UniProt Q9H9E3)	0.005 (inactive)
COASY isoform 2 (UniProt Q13057)	-0.063 (inactive)
DDX4 (UniProt Q9NQI0)	-0.167 (inactive)
COG5 isoform 2 (UniProt Q9UP83)	-0.02 (inactive)
COX7B (UniProt P24311)	0.047 (inactive)
CSNK1A1 (UniProt P48729)	0.065 (inactive)
DLG3 isoform 2 (UniProt Q92796)	-0.14 (inactive)
CUX1 isoform 2 (UniProt Q13948)	0.06 (inactive)
DCTN1 isoform 4 (UniProt Q14203)	0.34 (inactive)
DDAH1 (UniProt O94760)	-0.068 (inactive)
CSNK1G3 (UniProt Q9Y6M4)	-0.095 (inactive)
CUX1 isoform 3 (UniProt P39880)	0.107 (inactive)
CINP isoform 3 (UniProt Q9BW66)	-0.331 (inactive)
CNNM2 (UniProt Q9H8M5)	-0.059 (inactive)
CNTN4 (UniProt Q8IWV2)	-0.474 (inactive)
DNAJC24 (UniProt Q6P3W2)	0.196 (inactive)
DNAH10 (UniProt Q8IVF4)	-0.582 (active)
COQ8A (UniProt Q8NI60)	-0.214 (inactive)
CNOT4 isoform 9 (UniProt O95628)	-1.23 (active)
CKS1B (UniProt P61024)	0.391 (active)
DDB2 (UniProt Q92466)	0.006 (inactive)
